# HT1080NT lethal = kills 2HG-producing HT-1080-NT fibrosarcoma cells | AID 686970 | 360,000 tested, 1.6% active | Potency, µM (doses to about 46.1 µM), for the others: top-dose activity, negative = less viability, hits mostly cytotoxic | HT-1080-NT fibrosarcoma viability, CellTiter-Glo ATP luminescence, 48 h;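 also: NT is the 2HG producing partner of a matched IDH1 knockdown line; 0% = DMSO-treated cells and -100% = media-only wells without cells; nearly all actives have a fitted effect of over 55% in size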
#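 HT-1080-NT; 750 cells/well; 5% FBS RPMI; 48 h compound, 37 degrees C; CellTiter-Glo luminescence; curve fitting and curve-class assignment.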
# KB-V1 MDR tox = kills drug-selected multidrug resistant KB-V1 cells; KB-V1 MDR cells viability, CellTiter-Glo, 72 h; Potency, µM (doses to about 46.1 µM), most hits filed as cytotoxic; 400,000 tested, 3.4% active; AID 1347076; also: % is scaled to controls: 0 for no effect and ±100 for the full control effect; nearly all actives have a fitted effect of over 60% in size
#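 qHTS viability screen in drug-selected KB-V1 MDR cells: 72 h compound treatment at 37 degrees C, ATP luminescence end point.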
# HT1080 IDH1KD tx = HT-1080 IDH1 knockdown cell toxicity (counter line). HT-1080 IDH1 knockdown viability, ATP luminescence, 48 h. Potency, µM (doses to about 46.1 µM), for inactives: at the top dose activity, negative = toxicity, most hits filed as cytotoxic. 360,000 tested, 2% active. AID 686971;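 also: 0% = DMSO wells and -100% = cell-free medium wells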
#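 Using the IDH1-knockdown HT-1080 line run in the same batch and compound series as the NT line, viability after 48 h at 37 °C was determined by CellTiter-Glo luminescence and expressed as % activity.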
# MCF10A rereplic = induces DNA re-replication in MCF 10a normal breast cells. Potency, µM (top dose mostly 46.1 µM), inactives show at the highest dose activity, positive = re-replication, hits mostly activators. MCF 10A DNA re-replication, Hoechst nuclear intensity, 48 h. AID 624296. 350,000 tested, 2.9% active; also: % of control where 0% means no effect; nearly all actives have a fitted effect of over 50% in size
# KB-3-1 tox = KB-3-1 parental cell cytotoxicity | Potency, µM (doses to about 46.1 µM), hits mostly cytotoxic | 400,000 tested, 1.4% active | KB-3-1 viability, CellTiter-Glo ATP luminescence, 72 h; also: % is scaled to controls: 0 for no effect and ±100 for the full control effect; nearly all actives have a fitted effect of over 60% in size
#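 Parental KB-3-1 adenocarcinoma cells in phenol-red-free DMEM with 10% FBS were pin-treated with compounds at several concentrations, incubated 72 h at 37 °C, and viability read by CellTiter-Glo luminescence; concentration-effect curves were fitted after normalization.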
# SW480 rereplic = DNA re-replication induction in SW480 cells; SW480 DNA re-replication, Hoechst DNA content imaging, 48 h; Potency, µM (highest dose often 46.1 µM), inactives show top-dose re-replication activation, actives largely listed as activators; 340,000 tested, 1.8% active; also: % of control where 0% means no effect; nearly all actives have a fitted effect of over 55% in size
#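 Image-based read-out: total Hoechst fluorescence of nuclei (405 nm excitation, 500-530 nm emission), with hits raising the fraction of high-intensity nuclei. SW480 colon cells incubated 48 hr with compounds at 37 C.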
# An asterisk follows results filed as active; i = inactive; u = inconclusive; x = no result given. This is a sample that favours compounds with a hit; in the whole collection about 8% have one here. Calls follow the shape of the dose curve; as a rule, active = well fitted curve in the direction sought with a large enough effect; inconclusive = small, poorly fitted or top-dose-only effect, or another doubt; inactive = no such curve, though single readings can be large; an effect the other way counts as inactive or inconclusive. Potency is read from the fitted curve at half-maximal effect.
SMILES,HT1080NT lethal,KB-V1 MDR tox,HT1080 IDH1KD tx,MCF10A rereplic,KB-3-1 tox,SW480 rereplic
Cc1ccc(N2C(=O)C3C4C=CC(C4)C3C2=O)cc1C (stereo not given),4%,i,2%,-12%,i,-4%
CCOc1ccc(N=C2NC(=O)S/C2=C\c2ccc(N(C)C)cc2)cc1,-5%,21µM*,-17%,13%,i,u
Cc1c(Nc2cc(N3CCCCCC3)c3nonc3c2[N+](=O)[O-])c(=O)n(-c2ccccc2)n1C,6%,i,1%,9%,i,-3%
CSc1ccc(CN2CCN(C(=O)c3ccncc3)CC2)cc1,-2%,i,-8%,u,i,-12%
Cc1cccc(Cc2c(C)nc3nc(SCC(=O)NCc4ccccc4)nn3c2C)c1,x,i,x,x,15µM*,x
CCOC(=O)c1[nH]c(C)c(C(=O)NCc2ccco2)c1C,-15%,i,0%,13%,i,-4%
CC1=CC(C)(C)N(S(=O)(=O)c2ccc(C)cc2)c2cc(C)ccc21,1µM*,6.5µM*,1.3µM*,u,3.7µM*,7.3µM*
O=C(C1CC1)N1CCC(c2nc(-c3ccc(S(=O)(=O)NCC4CCCO4)cc3)no2)CC1 (stereo not given),u,u,-26%,-17%,u,-1%
O=C(CSc1nnc(-c2cccs2)n1-c1cccc(Cl)c1)c1cccc2c1OCCO2,16%,8.2µM*,7%,4%,i,2%
CCOC(=O)C1=CCN(S(=O)(=O)c2ccc(C)cc2)C1c1ccccc1 (stereo not given),-2%,i,1%,x,i,x
CCOc1ccc(C(CN2CCOCC2)C(C)=O)cc1OC (stereo not given),21µM*,u,10µM*,x,u,x
Cc1ccc(S(=O)(=O)N2CCN(C(=O)c3cc(C4CC4)nc4c3cnn4C(C)C)CC2)cc1,-4%,i,0%,10%,u,6%
COc1ccc(/C=C/c2ccc3c(Br)ccc(O)c3n2)cc1,-1%,u,-13%,23µM*,u,u
COc1cccc(Cn2cc(-c3cccc(C(F)(F)F)c3)nn2)c1,21%,u,9%,9%,i,-12%
Cc1[nH]c2ccccc2c1/C=C/c1nc2ccccc2c(=O)n1CCO,u,12µM*,-24%,u,12µM*,u
O=C(Nc1ccc(Br)c(C(F)(F)F)c1)c1ccccc1,0%,16µM*,0%,u,i,-4%
O=C(NN1C(=O)c2cc(Br)ccc2NC1c1ccccc1Cl)c1ccncc1 (stereo not given),2%,i,0%,6%,i,21µM*
CCOCCCNC(=O)/C(C#N)=C/c1cc(Br)c(O)c(Br)c1,2.3µM*,3.7µM*,2.1µM*,12µM*,6.5µM*,8.2µM*
COc1ccc(C(=O)N2CCN(S(=O)(=O)c3ccc4c(c3)OCCO4)CC2)cc1,0%,i,0%,x,i,x
COC(=O)C1CCN(Cc2ccc(OCCCN3CCN(c4ccc([N+](=O)[O-])cc4)CC3)cc2)CC1,-21%,u,15µM*,u,i,26%
CCOC(=O)c1cc(-c2ccc(F)cc2)n(CCC(=O)Nc2nc3cc(C)c(C)cc3s2)c1C,x,i,x,x,i,x
O=C(N1CCCC1)C12CC3CC(CC(Cl)(C3)C1)C2,5%,u,11%,-4%,i,-2%
C=CCn1c(SCN2C(=O)c3ccccc3C2=O)nc2ccc(Cl)cc2c1=O,-1%,16µM*,0%,4%,u,-8%
CCCCCCSc1cc(-c2nc3ccc(Cl)cn3c2NC2CCCCC2)ccc1OC,14%,i,9%,-5%,i,2%
CSc1nc(NCC(C)O)c2c3c(sc2n1)CN(C)CC3 (stereo not given),2%,i,0%,-5%,i,-6%
SMILES,HT1080NT lethal,KB-V1 MDR tox,HT1080 IDH1KD tx,MCF10A rereplic,KB-3-1 tox,SW480 rereplic
N#CC1=C2SCN(Cc3ccccc3)CN2C(=O)CC1c1ccccc1F (stereo not given),-3%,i,-1%,14%,i,-1%
CCN(CC)S(=O)(=O)c1cc(NC(=O)CNc2cccc(S(=O)(=O)N3CCOCC3)c2)ccc1C,6.5µM*,i,18µM*,21%,8.2µM*,11%
CN(C)CCOC1c2ccccc2CCc2ccc3ccccc3c21 (stereo not given),21µM*,u,16µM*,10%,i,8%
O=C1c2ccccc2C(=O)c2[nH]cnc21,u,i,-26%,-2%,i,3%
COc1cc(/C=N/OCC(=O)NC2CCCCC2C)ccc1OCc1ccc(Cl)cc1 (stereo not given),-21%,8.2µM*,u,16µM*,u,-2%
Fc1ccc(/C=N/Nc2nnnn2-c2ccccc2)cc1,u,i,-29%,30%,i,-32%
Clc1ccc(C[n+]2cc(-c3ccccc3)n3c2CCC3)cc1Cl,u,i,u,2%,u,2%
CCc1ccc(S(=O)(=O)c2nnn3c2nc(N2CCOCC2)c2sccc23)cc1,x,i,x,x,i,x
CC1CCCC/C1=N\NC(=S)Nc1ccccc1 (stereo not given),19%,u,1%,-6%,i,2%
Cc1cc(C)n2ncc(C(=O)NC(C)C)c2n1,x,i,x,x,i,x
C=C1[C@@H](O)[C@H](CC(C)C)N(Cc2ccccc2Br)S1(=O)=O,23µM*,i,u,u,u,u
CC(C)CSC1=NSC2=NC(=O)/C(=C\c3cccs3)C(=N)N12,-1%,u,-14%,21µM*,u,10%
COc1cc2c(cc1OC)CN(S(=O)(=O)c1ccc3c(c1)OCCO3)CC2,0%,5.2µM*,-5%,1%,u,-4%
COC1=C(N)C(=O)c2nc(-c3nc(C(=O)O)c(C)c(-c4ccc(OC)c(OC)c4O)c3N)ccc2C1=O,0.0092µM*,0.21µM*,0.0082µM*,-8%,0.15µM*,-149%
COc1ccc(-c2nn(-c3ccccc3)cc2/C=N/NC(=S)NC(C)C)cc1OC,3%,u,-7%,-31%,i,u
O=C(CN1c2cccc3cccc(c23)S1(=O)=O)NC1CCCCC1,6%,21µM*,8%,-8%,i,-15%
CC(=O)N1CCCc2cc(S(=O)(=O)N3CCC(C(=O)NCc4ccccc4Cl)CC3)ccc21,x,u,x,x,i,x
COc1ccccc1NS(=O)(=O)c1cc(C(=O)N2CCN(C/C=C/c3ccccc3)CC2)ccc1C,-14%,i,-14%,0%,i,4%
O=C(Nc1ccccc1)C(Cl)C(=O)c1ccccc1 (stereo not given),8%,i,11%,u,i,0%
COc1cnc(-c2ccccc2)nc1Oc1ccc(Cl)cc1C,14%,i,-2%,13%,i,-4%

# High-throughput results as filed in PubChem BioAssay.
